This passage reports sensor-assay potency score (higher = more potent) results from the OligoGym collection.
Also: reference of the scale not given here.

In one experiment the target is CIRBP. The experiment can be described thus: pooled miR-30 sensor sort-seq; sequence = guide strand. To be noted: shRNA.
As for TTGCCTGCCTGGTCTACTCGGA, the sensor-assay potency score (higher = more potent) was -0.263.
With TAACTGTCTCTGTAGGACCCGC, the sensor-assay potency score (higher = more potent) is -0.935.
On to TATAGTAGTCTCTGGAGCCTCC, for which the sensor-assay potency score (higher = more potent) was -0.259.
The same measure, in the same setting: under TAGCCACCACTCTGACTCCGGC stands -0.921.
The sequence TTCAGAGATCTGTCCGTACTTT had a sensor-assay potency score (higher = more potent) of 0.15.
As for TGTCTTTCACAACCACCACTTC, the sensor-assay potency score (higher = more potent) is -0.854.
Regarding TTGGTGTCAAAACTCAGCCCTC, the sensor-assay potency score (higher = more potent) was -0.687.
With ATCCTTAGCGTCGTCAATGTTC, the sensor-assay potency score (higher = more potent) is -1.29.

For the next experiment, the target named is CLCN5. The description is as above. To be noted: shRNA.
For the sequence TCAAACCAGCTAACGAACCTGA, the sensor-assay potency score (higher = more potent) was -0.258.
The same measure, in the same setting: under TATAACAGGATACTTGCCCAAC stands -1.3; under AAAAGCATCACTCACACTGTGA, -0.413.
With TTGAGGGGAAAATAGTAGCTGA, the sensor-assay potency score (higher = more potent) is -0.729.
Take TATAGCACCAACAGCCATGCTA: the sensor-assay potency score (higher = more potent) is -0.0804.
Turning to TATATGCTTTAACACATCCTTT, the sensor-assay potency score (higher = more potent) is -1.04.
Regarding TTGATAACCAGAGTCCACTTAC, the sensor-assay potency score (higher = more potent) is -0.327.
On to TTGAAATCATCATAGGTCCCTA, for which the sensor-assay potency score (higher = more potent) is -0.0127.
Take TATAGTAATGACAATTTTCAGT: the sensor-assay potency score (higher = more potent) was -0.57.
Consider TTTGCTTGTGTTGAAACGGTTC, for which the sensor-assay potency score (higher = more potent) was -0.272.
Sequence TTCCACAGTCATACTGTCCTGA displayed a sensor-assay potency score (higher = more potent) of 0.719.
Turning to TAGCTGACCTCTTCAAGGCTGA, the sensor-assay potency score (higher = more potent) is -0.234.
Same read-out and setting: in the case of TTAAGTCTGTCATCCAATGAGC it was -1.29; in that of TGCTATAGCACCAACAGCCATG, -1.3.
Turning to TTTGTCTCTCTCTTCAAAGGTG, the sensor-assay potency score (higher = more potent) is -0.196.
Regarding TCTTATGAGCAAACTCTTCTTT, the sensor-assay potency score (higher = more potent) is -0.0775.
As for TTTCATCACATCCATTGCCAGG, the sensor-assay potency score (higher = more potent) was -1.34.
For TTTAACACATCCTTTTTGGTAA, the sensor-assay potency score (higher = more potent) is -0.176.
As for TTTTATTGGTAATCTCTCGGTG, the sensor-assay potency score (higher = more potent) was -0.249.
On to TTTATTGGTAATCTCTCGGTGC, for which the sensor-assay potency score (higher = more potent) came to 0.182.
Still for that read-out and setting: in the case of TTCCTGTATTTGTTGAAGCAGT it was -0.859.

The target of another experiment is CLDN16. The description is as above. As to conditions: shRNA.
TACATTTTGGCCGTCTCTGTGC: the sensor-assay potency score (higher = more potent) is -0.539.
With TAGAACGTTCCACATACACATC, the sensor-assay potency score (higher = more potent) was -1.34.
AAATATATTGTGCAAAACCAAA: the sensor-assay potency score (higher = more potent) was -1.81.
For AATATCTGCAGTAATCATCAAC, the sensor-assay potency score (higher = more potent) was -0.661.
On the same count and under the same terms, under TTCTCTCAGGTCCAACATCTTT stands -1.61; under TTTACTTTTTCTCACGCCCTGC, -0.567.
With TTAAAAAGATATAAGCAGCAGG, the sensor-assay potency score (higher = more potent) was -0.367.
Same read-out and setting: under TCTGCAGTAATCATCAACGCTC stands -0.0383; under AAGAATAATACAAACAGGCTGT, 0.277; under TAGAATATCTGCAGTAATCATC, -0.742.
Take TTTGTGACGCATTCCCACCAGA: the sensor-assay potency score (higher = more potent) is -0.822.
